Laboratory results reported in PubChem BioAssay.
Several values for one entry are separate records, joined by “and”; a condition that tells them apart may be missing. Equal entries are not always repeated. Activity calls are given as the source filed them. Cut-off read from the data, not from the text of the source, unless noted: active = parasite load remaining mostly below about 12% (no sharp cut-off); inactive = mostly above about 10%.

How the values were obtained:
[1] = P. berghei load reduction in hepatocytes – cell-based, HepG2, luciferase luminescence, HepG2 viability, primary screen (AID 624349);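 note: 100% = mean of DMSO negative control wells on the same plate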; conditions: P. berghei liver stage in HepG2, luciferase luminescence, concentration not given here; parasite load remaining: stronger effect = lower value; viability: measured here: HepG2 viability without parasites
[2] = Wnt pathway potentiators raising nuclear beta-catenin – imaging, WNT3A-conditioned medium, mouse C2C12, NPC library, primary screen (AID 1117326; in the data active = nuclear beta-catenin stimulation mostly above about 4.2%, no sharp cut-off; inactive = mostly below about 10%; note: reference of the scale not given here); conditions: stronger effect = higher value
[3] = stimulators of insulin release from INS-1E, primary screen, cell-based, 5 mM glucose, NPC library (AID 1117329;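 active = compound raises insulin release from rat beta cells at 5 mM glucose, no numeric limit stated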; note: reference of the scale not given here); conditions: rat INS-1E insulin secretion, at 10 µM, stronger effect = higher value
[4] = growth inhibition of GSK3B-pretreated HCT116 cells – cell-based, CellTiter-Glo, 0.2 to 20 µM (AID 1117336;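 active = compounds lowering colon cancer cell viability after pretreatment blocking the GSK3B kinase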); conditions: HCT116 viability after GSK3B inhibitor, at 20 µM, stronger effect = higher value
[5] = inhibition of endothelial tube formation, primary screen, imaging, VEGF stimulated, CD31 staining, tube area, NPC library (AID 1117340;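 active = compound that reduces growth-factor-driven endothelial tube area in a mixed cell culture, no cutoff stated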); conditions: VEGF-stimulated ADSC/ECFC co-culture, at 10 µM, stronger effect = higher value
[6] = GLP1 release stimulators, primary, NCI-H716, NPC library (AID 1117341;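 active = compound raises GLP1 secretion from the human gut endocrine cells, with no numeric limit stated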; note: reference of the scale not given here); conditions: NCI-H716 cells, at 10 µM, stronger effect = higher value
[7] = HCT116 colon cancer cell growth inhibition, primary screen, CellTiter-Glo luminescence, NPC library (AID 1117342;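 active = compounds that lower survival of HCT116 colon cancer cells in the luminescence readout, no numeric limit stated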); conditions: at 20 µM (top of the series)
[8] = reduced SW480 viability measured with CellTiter-Glo, NPC library, primary (AID 1117343;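 active = compounds that lower viability of the colon cancer cells in the luminescence readout, with no numeric limit stated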); conditions: CellTiter-Glo luminescence; at 20 µM (top of the series) unless noted
[9] = NPC library primary testing for decreased DLD-1 cell viability via CellTiter-Glo (AID 1117346;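 active = compounds that lower survival of DLD-1 colon cancer cells in the luminescence readout, no cutoff given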); conditions: DLD-1 viability, CellTiter-Glo luminescence; at 20 µM (top of the series)
[10] = viability loss with induced miR-34 in A549 – imaging, A549 dox-inducible miR-34, nuclei and caspase counts, primary screen (AID 1347080;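 active = compounds whose cell count with miR-34 switched on is under 0.7 times the count with it off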); conditions: A549 miR-34 inducible, Hoechst nuclei count, 48 h
[11] = MELAS cybrid and Rieske KO viability enhancers – cell-based, MELAS cybrids, Rieske KO mouse fibroblasts, CellTiter-Glo, primary screen (AID 1508586;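 active = mean z-score across replicates of 1.96 or higher in either the MELAS or the Rieske mutant cell line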;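 note: z relative to plate mean and SD of compound and empty wells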); conditions: low glucose
[12] = stronger effect = lower value, cell number ratio, induced over uninduced
[13] = measured here: relative caspase fold change +Dox/-Dox
[14] = measured here: total cells with miR-34 induction, stronger effect = lower value
[15] = measured here: total cells without miR-34 induction
[16] = MELAS cybrid survival, CellTiter-Glo 48 h, stronger effect = higher value
[17] = Rieske KO mouse fibroblast survival, CellTiter-Glo 72 h

| Structure (SMILES) | parasite load remaining [1] | viability [1] | nuclear beta-catenin stimulation ([2]; at 10 µM) | nuclear beta-catenin stimulation ([2]; stimulation, at 2 µM) | insulin secretion stimulation [3] | viability decrease [4] | tube area decrease [5] | GLP1 secretion stimulation [6] | inhibition of viability [7] | viability decrease (inhibition) [8] | viability decrease (inhibition) [9] | fold change [10, 12] | fold change [10, 13] | cell count [10, 14] | cell count [10, 15] | z-score [11, 16] | z-score [11, 17] |
| --- | --- | --- | --- | --- | --- | --- | --- | --- | --- | --- | --- | --- | --- | --- | --- | --- | --- |
| CC(=O)OCC(=O)[C@@]1(O)CC[C@H]2[C@@H]3CCC4=CC(=O)C=C[C@]4(C)[C@@]3(F)[C@@H](O)C[C@@]21C | 53.1% (inactive) and 126% (inactive) | 50.3% and 103% | 0.8% (inactive) | 0% | -2.1% (inactive) | 9.45% (inactive) | -21.7% (inactive) | 3.3% (inactive) | -4.3% (inactive) | 42.5% (inactive) | 23% (inactive) | 0.893 (inactive) | 1.25 | 4910 | 5500 | -1.23 (inactive) | 0.0318 |
| Cc1ncc(C[n+]2csc(CCO)c2C)c(N)n1 | 161% (inactive) and 60.9% (inactive) | 98.2% and 74.9% | -1.9% (inactive) | -0.8% | 3.8% (inactive) | -12.9% (inactive) | -6.7% (inactive) | -1.3% (inactive) | 5% (inactive) | 7.9% (inactive) | 1.8% (inactive) | 0.836 (inactive) | 1.04 | 8780 | 10500 | 0.823 (inactive) | 0.201 |
| Nc1c(CC(=O)O)cccc1C(=O)c1ccccc1 |  |  | 0.8% (inactive) | 0.5% | -0.2% (inactive) | -2.3% (inactive) | -6.1% (inactive) | 2.5% (inactive) | 0.4% (inactive) | 0.2% (inactive) | -11.2% (inactive) | 0.914 (inactive) | 0.966 | 7840 | 8580 | -0.237 (inactive) | -0.172 |
| Cc1ccc(Nc2c(F)cccc2Cl)c(CC(=O)O)c1 |  |  | 1% (inactive) | 3.4% | -0.3% (inactive) | 0.4% (inactive) | -20.6% (active) | 3.1% (inactive) | -25.8% (inactive) | -2.2% (inactive) | -9.1% (inactive) | 0.931 (inactive) | 0.932 and 0.672 | 8200 and 8630 | 8810 and 9270 | -0.194 (inactive) | 0.00857 |
| CC(=O)OCC(=O)[C@@]1(OC(C)=O)[C@@H](C)C[C@H]2[C@@H]3C[C@H](F)C4=CC(=O)C=C[C@]4(C)[C@@]3(F)[C@@H](O)C[C@@]21C | 91.6% (inactive) and 91.1% (inactive) | 118% and 76.3% | 2.1% (inactive) | 0.9% | 15.2% (inactive) | 4% (inactive) | -8.8% (inactive) | 1.7% (inactive) | 17.6% (inactive) | 16.6% (inactive) | 7.1% (inactive) | 0.811 (inactive) | 1.36 | 7160 | 8820 | -0.532 (inactive) | -0.0519 |
